From PubChem
This is a sample that favours compounds with a hit; in the whole collection about 3.5% have one here.
MITF inh – human MITF inhibition, primary screen. AlphaScreen MITF homodimerization, bead proximity signal. inhibition, % at 2.6 µM. 650,000 tested, 0.91% active. AID 1259374; in the data active = inhibition above about 50%;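 note: 0% = vehicle wells with protein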
GPR151 ag – activators of human GPR151 | Q8TDV0 | PathHunter beta-arrestin GPR151 cells, luminescence | activation, % at 11.2 µM | 650,000 tested, 1% active | AID 1508602; in the data active = activation above about 4.9%;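 note: 0% = median of compound wells and 100% = cells with positive control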
FBW7 act – activators of human E3 ligase FBW7; AlphaScreen FBW7–phospho-cyclin E peptide binding, activator screen; Q969H0; 650,000 tested, 0.13% active; normalized activity (activation), % at 26.1 µM; in the data active = normalized activity above about 1.9%;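 note: purified mutant Fbw7 with reduced substrate affinity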
Target sequence (Q969H0 whole entry, looked up): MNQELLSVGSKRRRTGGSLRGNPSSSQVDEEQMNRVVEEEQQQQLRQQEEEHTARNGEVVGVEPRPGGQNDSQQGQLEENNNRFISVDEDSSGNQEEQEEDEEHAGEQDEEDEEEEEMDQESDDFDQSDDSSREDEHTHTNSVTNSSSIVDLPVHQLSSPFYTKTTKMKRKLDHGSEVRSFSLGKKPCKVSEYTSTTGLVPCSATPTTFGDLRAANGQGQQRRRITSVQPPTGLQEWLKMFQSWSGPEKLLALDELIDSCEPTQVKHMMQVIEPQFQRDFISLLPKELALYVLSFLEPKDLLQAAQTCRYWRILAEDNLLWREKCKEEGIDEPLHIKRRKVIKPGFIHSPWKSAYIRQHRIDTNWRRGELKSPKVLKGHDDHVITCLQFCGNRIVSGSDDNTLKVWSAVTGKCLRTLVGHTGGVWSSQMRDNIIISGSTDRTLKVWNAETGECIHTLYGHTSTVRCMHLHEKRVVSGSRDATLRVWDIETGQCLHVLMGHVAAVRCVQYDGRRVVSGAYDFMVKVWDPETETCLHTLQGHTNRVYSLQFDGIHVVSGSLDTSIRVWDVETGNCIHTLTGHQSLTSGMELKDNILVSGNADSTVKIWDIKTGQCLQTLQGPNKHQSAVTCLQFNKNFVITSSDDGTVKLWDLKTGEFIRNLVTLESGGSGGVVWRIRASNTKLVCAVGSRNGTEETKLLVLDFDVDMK
TEAD-YAP inh – TEAD-YAP interaction inhibition. inhibition, % at 9.12 µM. HEK-TIYL cells, TEAD-Gal4/YAP UAS-luciferase luminescence. 640,000 tested, 1.4% active; in the data active = inhibition above about 32%;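 note: 0% = median of test compound wells and 100% = reference inhibitor wells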
GPR151 conf act – confirmation of human GPR151 activators; activation, % at 11.2 µM; AID 1508609; GPR151 PathHunter beta-arrestin cells, luminescence, 90 min; % of EA-reagent control over plate median; 6,700 tested, under 10 active; shares compounds with GPR151 ag;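 active = mean percent activation across replicates above the confirmation screen cutoff of 4.91%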
GPR119 counter – counter-screen for GPR151 activators: effect on human GPR119 | activation, % at 11.2 µM | GPR119 PathHunter beta-arrestin cells, luminescence, 90 min; 0 = compound-well median, 100 = enzyme-acceptor control | shares compounds with GPR151 ag | 6,700 tested, 0.3% active | AID 1508611;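 active = mean percent activation in the counterscreen above 29.09%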;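 note: counterscreen on off-target GPR119 to flag nonselective hits from the GPR151 activator screen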
Starred values were filed as active, the others as inactive.

How did CN(C)CCNc1cc(-c2ccccn2)nc(-c2ccncc2)n1 do in these assays?
MITF inh: -7; GPR151 ag: 0; FBW7 act: 0; TEAD-YAP inh: 0

Results for CC(OCc1ccccc1)C(NC(=O)OC(C)(C)C)C(=O)Nc1nccs1 (configuration not stated) ?
MITF inh: -1; GPR151 ag: 13*; FBW7 act: 0; TEAD-YAP inh: 1; GPR151 conf act: 1; GPR119 counter: 7

What do the screens show for `CCN(CCO)c1cc(NC(C)C)c2c3c(onc13)-c1ccccc1C2=O`?
MITF inh: 24; GPR151 ag: 7.1*; FBW7 act: 0; TEAD-YAP inh: 12; GPR151 conf act: 1; GPR119 counter: 13

Results for COC(=O)COc1ccc(S(=O)(=O)NCCC2=CCCCC2)cc1C ?
MITF inh: 2; GPR151 ag: 30*; FBW7 act: 0; TEAD-YAP inh: -1; GPR151 conf act: 0; GPR119 counter: 2

Results for O=C(Cc1cccs1)NCC1(c2ccc(F)cc2)CC1 ?
MITF inh: -1; GPR151 ag: 12*; FBW7 act: 0; TEAD-YAP inh: 1; GPR151 conf act: 1; GPR119 counter: -5

Results for CC(C)N(C(=O)Cn1c(SCC(=O)N2CCCC2)nc2ccccc21)C(C)C ?
MITF inh: 0; GPR151 ag: 7.9*; FBW7 act: 0; TEAD-YAP inh: -5; GPR151 conf act: 0; GPR119 counter: 5

What do the screens show for `COc1cc2c(cc1NC(=O)c1ccoc1C)oc1ccccc12`?
MITF inh: -6; GPR151 ag: 5.2*; FBW7 act: 0; TEAD-YAP inh: -65; GPR151 conf act: 0; GPR119 counter: 3

Results for COc1cc(C(=O)Nc2nn3c(-c4ccco4)nnc3s2)cc(OC)c1OC ?
MITF inh: 2; GPR151 ag: 0; FBW7 act: 0; TEAD-YAP inh: -4

Results for CCc1nnc(NC(=O)CN2CCC(O)(c3ccccc3OC)CC2)s1 ?
MITF inh: 3; GPR151 ag: 6.5*; FBW7 act: 0; TEAD-YAP inh: 1; GPR151 conf act: 1; GPR119 counter: 7

Results for CCn1c2ccccc2c2cc(CN3CCN(C(=O)c4c(OC)cccc4OC)CC3)ccc21 ?
MITF inh: 40; GPR151 ag: -1; FBW7 act: 0; TEAD-YAP inh: -6

How did COc1cc(C(C)=O)ccc1OCC(=O)NC(C)CCc1ccccc1 (configuration not stated) do in these assays?
MITF inh: -11; GPR151 ag: 3; FBW7 act: 0; TEAD-YAP inh: 1

Results for O=C(N=Nc1c(O)n(CO)c2ccccc12)c1ccncc1 ?
MITF inh: 6; GPR151 ag: 4.9*; FBW7 act: 0; TEAD-YAP inh: -8; GPR151 conf act: 0; GPR119 counter: 9

What do the screens show for `CCc1ccc(OCC(O)Cn2c(C3CC(=O)N(c4ccccc4F)C3)nc3ccccc32)cc1` (configuration not stated)?
MITF inh: -15; GPR151 ag: 3; FBW7 act: 0; TEAD-YAP inh: 10

How did COc1ccc2c(c1)c(CC(=O)Nc1ncccc1C)c(C)n2C(=O)c1ccc(Cl)cc1 do in these assays?
MITF inh: 16; GPR151 ag: 0; FBW7 act: 0; TEAD-YAP inh: 6

What do the screens show for `CCCCOc1ccc(C2Nc3ccccc3C(=O)N2c2ccc(C)c(Cl)c2)cc1` (configuration not stated)?
MITF inh: 5; GPR151 ag: -1; FBW7 act: 0; TEAD-YAP inh: -62

What do the screens show for `CCN(CC)CCCC(C)NC(=O)C(=O)c1c[nH]c2ccccc12` (configuration not stated)?
MITF inh: 6; GPR151 ag: 0; FBW7 act: 0; TEAD-YAP inh: -6

How did COc1ccc(-c2noc(NCC3COc4ccccc4O3)n2)cc1 (configuration not stated) do in these assays?
MITF inh: -2; GPR151 ag: 2; FBW7 act: 0; TEAD-YAP inh: -14

How did CCC1(c2ccc(F)cc2)NC(=O)N(Cc2ccccc2C#N)C1=O (configuration not stated) do in these assays?
MITF inh: -4; GPR151 ag: 5.7*; FBW7 act: 0; TEAD-YAP inh: -3; GPR151 conf act: 1; GPR119 counter: 12
